# Most compounds without a hit are left out; they make up all but 6.2% or so of the library.
# RORg inh: inhibitors of mouse ROR gamma transcriptional activity; Drosophila S2 Gal4-RORgamma UAS-luciferase reporter, 20 h; Potency, µM (doses to about 53.6 µM), without a hit: at the top dose activity change, negative = inhibition, hits mostly inhibitors; 310,000 compounds, 5.4% hits; P51450; further: nearly all actives have a fitted effect of over 60% in size
# Target sequence (P51450 whole entry, looked up, the tested form may be a part): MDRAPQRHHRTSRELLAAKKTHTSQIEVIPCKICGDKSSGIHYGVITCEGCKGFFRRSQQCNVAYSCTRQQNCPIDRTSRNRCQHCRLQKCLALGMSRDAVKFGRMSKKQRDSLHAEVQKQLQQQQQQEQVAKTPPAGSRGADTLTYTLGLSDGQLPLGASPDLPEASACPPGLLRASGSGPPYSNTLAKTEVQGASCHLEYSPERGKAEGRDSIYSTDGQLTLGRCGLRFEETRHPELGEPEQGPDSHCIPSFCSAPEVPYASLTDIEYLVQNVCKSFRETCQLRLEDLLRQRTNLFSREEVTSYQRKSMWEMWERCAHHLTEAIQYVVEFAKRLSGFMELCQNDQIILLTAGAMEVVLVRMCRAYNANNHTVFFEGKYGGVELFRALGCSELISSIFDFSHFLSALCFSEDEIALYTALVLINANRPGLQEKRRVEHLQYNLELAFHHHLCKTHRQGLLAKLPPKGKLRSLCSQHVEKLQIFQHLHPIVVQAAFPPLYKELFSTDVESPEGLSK
#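 Luciferase reporter read in Schneider cells carrying Gal4-RORγ (mouse) and UAS-Photinus luciferase; cells given compound 1 h before 700 uM copper sulfate induction, then incubated 20 h at ambient temperature.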
# Gal4-VP16 FLuc: counter-screen for ROR gamma inhibitors: Gal4-VP16 reporter; Drosophila S2 Gal4-VP16 UAS-luciferase, luminescence, 20 h; 310,000 compounds, 3.5% hits; Potency, µM (doses to about 53.6 µM), without a hit: top-dose activity, negative = inhibition, most hits filed as inhibitors;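 further: Gal4-VP16 expression switched on by copper sulfate through the metallothionein promoter; nearly all actives have a fitted effect of over 50% in size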
# Luc counter: blocks Kinase-Glo luciferase, a counter-screen artifact. 200,000 compounds, 0.28% hits. Kinase-Glo luciferase, ATP luminescence, 8 min. Q27757. Potency, µM (titrated, usually from 38.3 µM), without a hit: top-dose activity change, negative = inhibition, actives largely listed as inhibitors; further: nearly all actives have a fitted effect of over 60% in size
#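 Compound is pinned into ATP-containing buffer (10 uM ATP, imidazole pH 7.2, 7 mM MgCl2). Kinase-Glo luciferase reagent is then added. Light output is recorded following an 8-min room-temperature incubation.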
# * marks the source's active call; other numbers are inactive results; u = inconclusive; x = no result shown; [ ] = dose if it differs, or a comment. The call rests on the fitted dose curve; in most records, active means well fitted curve in the direction sought with a large enough effect; inconclusive means small, poorly fitted or top-dose-only effect, or another doubt; inactive means no such curve, though single readings can be large; an effect the other way counts as inactive or inconclusive. On the % scale 0 is the no-effect control and ±100 the full control effect; potency means the concentration at half of the fitted maximal effect.
SMILES,RORg inh,Gal4-VP16 FLuc,Luc counter
CC(=O)c1cc2c(=O)c3cc(C)ccc3oc2nc1C,21%,2%,u
COC(=O)N1CCN(S(=O)(=O)c2ccc(F)cc2)CC1,16%,-2%,1%
CC(=O)Nc1cccc(NC(=S)Nc2cccc(Cl)c2Cl)c1,15%,-1%,3%
Cc1c(Cl)cccc1NC(=O)Cn1cc(C(F)(F)F)cc(Cl)c1=O,-12%,-9%,2%
O=S(=O)(CCSc1ccccn1)c1nc2ccccc2s1,13µM*,u,2%
Fc1ccc(N/N=C/c2ccc(N3CCOCC3)cc2)c(F)c1,18%,19%,-2%
COC(=O)c1cn(CCOc2ccccc2OC)c2ccccc12,u,u,-4%
CCCCOc1ccccc1NC(=O)C=C(C)C,-2%,-3%,-1%
Brc1ccc(CSc2nnc(-c3ccccn3)n2Cc2ccco2)cc1,u,u,-4%
O=C(C1=C[C@@H](c2ccc3c(c2)OCO3)C[C@@H](OCc2ccc(CO)cc2)O1)N1CCOCC1,0%,7%,x
OCc1ccccc1OCCCOc1cccc2cccnc12,24%,-15%,x
CCOC(=O)c1sc2nc(Cc3ccc(Cl)cc3)[nH]c(=S)c2c1C,2.8µM*,u,2%
c1ccc(-c2nc(-c3ccccn3)nc(-c3ccccn3)n2)nc1,-40%,-14%,x
COc1cccc(N2CCN(C(=O)Cn3c(=O)oc4ccccc43)CC2)c1,-2%,15%,x
O=C(C(=O)N1CCN(c2ccccc2F)CC1)c1c[nH]c2ccccc12,25%,-11%,0%
CSc1ccc([C@H]2CN3CCC[C@H]3c3ccccc32)cc1,-30%,0%,1%[39.9 µM]
COC(=O)C(C(=O)OC)C1c2ccccc2C=C(C)N1C(=O)OC (stereo unspecified),x,x,-2%[7.66 µM]
CCC(=O)Nc1ccc(OC)cc1OC,7%,-3%,0%
COc1ccc(C(NC(=O)C(C)C)c2ccc3cccnc3c2O)cc1 (stereo unspecified),2.2µM*,6.3µM*,x
CC1CCN(c2[nH]c(=S)c(C#N)c3c2CCCC3)CC1,7.1µM*,u,-6%
COc1cc(NC(=S)NC(=O)c2ccco2)ccc1NC(=O)C(C)C,-25%,-16%,-3%
CCOc1ccc2[nH]cc(S(=O)(=O)c3ccc(F)cc3)c(=O)c2c1,0%,13µM*,1%
Cc1csc(NC(=O)c2cccs2)n1,18%,-8%,-19%
CC(=O)Nc1cc(C(F)(F)F)ccc1Oc1cccc(Br)c1,u,13µM*,1%
COCCn1c(=O)c(-c2ccc(Cl)cc2)nc2cnc(N(C)C)nc21,-2%,7%,x
SMILES,RORg inh,Gal4-VP16 FLuc,Luc counter
CCCOc1ccc(C(=O)NNC(=S)NC(=O)c2cccs2)cc1,8.9µM*,7.9µM*,x
N#Cc1cnc2cc(-c3ccccc3)nn2c1N,2%,23%,x
C/C=C(\C)CN1CCC(Oc2cccc(C(=O)NCc3ccccn3)c2)CC1,-30%,-6%,x
CCN(C(=O)c1cc(S(=O)(=O)N2CCc3ccccc32)cn1C)c1ccccc1,u,11%,x
COC(=O)[C@@H]1[C@@H](C#N)C2(c3ccccc3-c3ccccc32)N(c2ccc(Cl)cc2)N1C#N,16µM*,10µM*,-1%
COc1ccc(/C=N/NC(=O)c2ccn[nH]2)cc1CN1CCOCC1,11%,4%,x
COc1ccc(-c2nnc(SC(C)C(=O)Nc3c(C)n(C)n(-c4ccccc4)c3=O)o2)cc1 (stereo unspecified),15%,-4%,1%
O=c1[nH]ncc(NCc2ccc(Cl)cc2)c1Cl,3%,-12%,-3%
N/C(=N\c1nc2ccccc2o1)NC(=O)c1ccccc1NC(=O)c1ccccc1,-82%,u,-1%
CCC(=O)Nc1nc2ccccc2n1CCN1CCOCC1,14µM*,u,15%
c1ccc(Oc2nc(NC3CCCCC3)c3[nH]cnc3n2)cc1,u,u,0%[39.9 µM]
C=CCC(C)(NCc1ccccc1)C(=O)OCC (stereo unspecified),2%,8%,-7%
CCOC(=O)N1CCN([N+]([O-])=NOc2cc(O/N=[N+](\[O-])N(C)C)c([N+](=O)[O-])cc2[N+](=O)[O-])CC1,24%,-1%,x
O=C(NC(=S)Nc1cccc([N+](=O)[O-])c1)C1CCCC1,13µM*,u,x
Nc1cccc(-c2nc3ccc(C(=O)c4ccccc4)cc3[nH]2)c1,-22%,-19%,x
Cc1nc(NC(=S)Nc2ccccc2)sc1C,0.89µM*,5µM*,5%
Cc1cccc(C)c1NC(=O)NC1CC2CCC(C1)N2Cc1cccs1 (stereo unspecified),33%,-13%,2%
COc1ccccc1N(C)S(=O)(=O)c1ccc(Cl)c(C(=O)NC2=NCCS2)c1,-21%,-3%,4%
CCc1ccccc1NC(=O)c1ccc([N+](=O)[O-])s1,14µM*,6%,5%
Nc1ccc(C(=O)OCC(=O)N2CCOCC2)cc1[N+](=O)[O-],-37%,-14%,-1%
CCN(CC)c1ccc(N=Cc2ccc([N+](=O)[O-])o2)cc1,u,22µM*,-20%
Cc1ccccc1-n1c(Cc2cccs2)n[nH]c1=S,1.4µM*,u,0%
CCN1C(=O)[C@H]2[C@@H](c3ccc(C)cc3)N3C(=O)N(c4ccccc4)C(=O)[C@@]3(CC)[C@H]2C1=O,21%,18%,x
CCc1ccc(-c2cc(C)no2)cc1S(=O)(=O)N1CCN(c2ccccc2OC)CC1,-29%,0%,x
O=C(NNC(=S)NC(=O)c1ccccc1)c1cccc([N+](=O)[O-])c1,7.9µM*,11µM*,x
SMILES,RORg inh,Gal4-VP16 FLuc,Luc counter
Cc1ccn(S(=O)(=O)c2ccc(N3CCCC3=O)cc2)n1,-11%,6%,x
CCCOc1ccc(-c2c(C(=O)N/N=C(\C)COc3ccccc3)nnn2-c2nonc2N)cc1,u,0%,x
CN(C)CCCn1c2c3ccccc3ccc2c2oc(=O)c3ccccc3c21,x,x,2%[7.66 µM]
CCCCNC(=O)NS(=O)(=O)c1ccc(C(=O)O)cc1,-13%,5%,x
COc1ccc(/C=C2\C(=O)ON=C2c2ccccc2)cc1OC,13µM*,11µM*,x
Cc1cccc2sc(NNC(=O)c3ccc(S(=O)(=O)N4CC(C)CC(C)C4)cc3)nc12 (stereo unspecified),0.71µM*,1.4µM*,1%
CC1(c2ccc(Cl)cc2)NC(=S)N2C1NC(=S)N2c1ccccc1 (stereo unspecified),-19%,-1%,x
COc1ccc(/C=C2\SC(=O)N(CC(=O)NC3CCS(=O)(=O)C3)C2=O)cc1 (stereo unspecified),-43%,3%,x
Cc1ccc2c(C)c(C(=O)N3CCCCC3CO)oc2c1C (stereo unspecified),9%,-6%,x
CCN(CC)c1ccc2cc(NC(=O)CCC(=O)O)c(=O)oc2c1,0.79µM*,1.3µM*,2%

# Compound activity from PubChem BioAssay.
